Assay [1] can be described thus: cAMP Responsive Elements (CRE) small molecule antagonists, cell-based qHTS assay: qHTS cell viability counter screen (AID 2060913). Also: nearly all actives have a fitted effect of over 40% in size. The procedure, abridged:
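Viability of NKH477-stimulated (0.25 uM final) CRE-bla HEK293T cells is measured by CellTiter-Glo luminescence following 3 hrs compound exposure at 37 C.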

Assay [2] is described as follows: cAMP Responsive Elements (CRE) small molecule agonists, cell-based qHTS assay: qHTS cell viability counter screen (AID 2060914).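 Also: viability read after 3 h of compound exposure; nearly all actives have a fitted effect of over 50% in size.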 The procedure, abridged:
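Cells are seeded and incubated 18 h, treated with compounds in DMSO for 3 h, read for the bla reporter, then given CellTiter-Glo; luminescence is measured after 30 min at room temperature.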
(In general: qHTS replaces the single test concentration by a dilution series.)

Inconclusive results are not listed. Values without a mark were called inactive. Active and inactive are the calls of the source. Calls follow the shape of the dose curve; as a rule, active = well fitted cell-killing curve with a large enough effect in the repeat runs; inconclusive = weak or mixed curves, or effect the other way; inactive = flat fitted curve, though single readings scatter.
% is scaled to controls: 0 for no effect and ±100 for the full control effect.

For `CC1CCC(CO)CC1` (centres undefined), the Potency result in assay [1] and in assay [2] was “inactive” in each case.
As to `Oc1cccc(O)c1`, the Potency entry in assay [1] and in assay [2] was “inactive” in each case.
As for `Cc1nc([N+](=O)[O-])cn1-c1ccc([N+](=O)[O-])cc1`, the Potency result in assay [1] and in assay [2] was “inactive” each time.
For the compound `S=C([S-])NCCNC(=S)[S-].S=C([S-])NCCNC(=S)[S-].[Mn+2].[Zn+2]`, the Potency result in assay [1] and in assay [2] was “inactive” in each case.
On to `CC(C)C=O`, for which the Potency entry in assay [1] and in assay [2] was “inactive” each time.
`BrC/C=C/CBr`: the viability change, negative = cytotoxic in assay [1] was 15.6% [at 18.9 µM]. Besides, the activity change, negative = cytotoxicity in assay [2] is 3.61% [at 18.9 µM].
With `CN(C)c1ccc(O)c2c1C[C@H]1C[C@H]3[C@H](N(C)C)C(=O)C(C(N)=O)=C(O)[C@@]3(O)C(=O)C1=C2O`, the Potency result in assay [1] and in assay [2] was “inactive” each time.
Take `Nc1nc(Cl)nc2c1ncn2[C@@H]1O[C@H](CO)[C@@H](O)[C@@H]1F`: the Potency entry in assay [1] and in assay [2] was “inactive” in each case.
Turning to `NC(=O)NO`, the Potency entry in assay [1] and in assay [2] was “inactive” each time.
As for `CC(C)[C@H](N)C(=O)OCCOCn1cnc2c(=O)[nH]c(N)nc21`, the Potency result in assay [1] and in assay [2] was “inactive” throughout.
In the case of `C=C(C)[C@@H]1CC=C(C)CC1`, the Potency result in assay [1] and in assay [2] was “inactive” each time.
Consider `CCCCOC(=O)C(=O)OCCCC`, for which the Potency result in assay [1] and in assay [2] was “inactive” each time.
Turning to `CC/C(C)=N\O[Si](C)(O/N=C(\C)CC)O/N=C(\C)CC`, the Potency result in assay [1] and in assay [2] was “inactive” throughout.
Regarding `CC(C)=CCOC(=O)c1ccccc1`, the Potency result in assay [1] and in assay [2] was “inactive” in each case.
Consider `CCCCCC(=O)O[C@]1(C(C)=O)CC[C@H]2[C@@H]3CCC4=CC(=O)CC[C@]4(C)[C@H]3CC[C@@]21C`, for which the Potency result in assay [1] and in assay [2] was “inactive” in each case.
In the case of `C/C(=C(/OCCOc1ccc(Cl)cc1)c1ccc(Cl)cc1Cl)n1ccnc1`, the Potency entry in assay [1] and in assay [2] was “inactive” in each case.
Turning to `CC(C)OC(=O)CCC(=O)OC(C)C`, the Potency entry in assay [1] and in assay [2] was “inactive” throughout.
Turning to `COCCc1ccccn1`, the Potency entry in assay [1] and in assay [2] was “inactive” each time.
For the compound `CC(=O)OC/C=C/c1ccccc1`, the Potency entry in assay [1] and in assay [2] was “inactive” in each case.
With `CC/C(=C\C(=N/O)C(N)=O)C(C)[N+](=O)[O-]` (centres undefined), the Potency result in assay [1] and in assay [2] was “inactive” throughout.
As for `CC(=O)CCC=C(C)C`, the Potency entry in assay [1] and in assay [2] was “inactive” each time.
Consider `C#CC(O)CCCCC` (centres undefined), for which the Potency result in assay [1] and in assay [2] was “inactive” in each case.
In the case of `O=c1[nH]nc(-c2ccc([N+](=O)[O-])o2)o1`, the Potency result in assay [1] and in assay [2] was “inactive” in each case.
`C[Si](NC1CCCCC1)(NC1CCCCC1)NC1CCCCC1`: the Potency entry in assay [1] and in assay [2] was “inactive” throughout.
As to `Oc1ccccc1Cc1ccccc1O`, the Potency result in assay [1] and in assay [2] was “inactive” each time.
As for `CCCN(CCC)C(=O)C(CCC(=O)OCCCN1CCN(CCOC(=O)Cc2c(C)n(C(=O)c3ccc(Cl)cc3)c3ccc(OC)cc23)CC1)NC(=O)c1ccccc1` (centres undefined), the Potency entry in assay [1] and in assay [2] was “inactive” in each case.
Turning to `NC(=O)N(O)[C@@H]1COc2cc(OCc3ccccc3)ccc21`, the Potency result in assay [1] and in assay [2] was “inactive” each time.
For the compound `COc1cc(OC)cc(OC)c1`, the Potency result in assay [1] and in assay [2] was “inactive” throughout.
For the compound `CCCCCC1C(=O)CCC1CC(=O)OC` (centres undefined), the Potency result in assay [1] and in assay [2] was “inactive” each time.
In the case of `O=C(O)c1[nH]n(-c2ccc(S(=O)(=O)O)cc2)c(=O)c1N=Nc1ccc(S(=O)(=O)O)cc1`, the Potency entry in assay [1] and in assay [2] was “inactive” each time.
Consider `C/C=C(\C)C(=O)OCCC(C)CCC=C(C)C` (centres undefined), for which the Potency entry in assay [1] and in assay [2] was “inactive” each time.
For `CC(C)(C)c1ccc(C(O)CCCN2CCC(C(O)(c3ccccc3)c3ccccc3)CC2)cc1` (centres undefined), the Potency result in assay [1] and in assay [2] was “inactive” in each case.
As to `O=C(N/N=C/c1ccc([N+](=O)[O-])o1)c1ccc(O)cc1`, the Potency result in assay [1] and in assay [2] was “inactive” throughout.
Turning to `Clc1ccnc(Cl)n1`, the Potency result in assay [1] and in assay [2] was “inactive” throughout.
In the case of `O=Cc1cccc(Br)c1`, the Potency result in assay [1] and in assay [2] was “inactive” each time.
In the case of `CCOC(=O)c1c(C)n(C)c2ccc(O)cc12`, the Potency result in assay [1] and in assay [2] was “inactive” in each case.
Regarding `NC(Cc1ccc(Cl)cc1)C(=O)O` (centres undefined), in assay [1], the viability change, negative = cytotoxic was 9.93% [at 0.349 µM]. In assay [2], the activity change, negative = cytotoxicity was -0.576% [at 0.349 µM].
Consider `NC(=O)N1c2ccccc2CC(=O)c2ccccc21`, for which the Potency entry in assay [1] and in assay [2] was “inactive” each time.
On to `CC/C=C\CC1=C(C)CCC1=O`, for which the Potency entry in assay [1] and in assay [2] was “inactive” each time.
As for `COc1ccc(-c2ccc3cc(C(=O)O)ccc3c2)cc1C12CC3CC(CC(C3)C1)C2`, the Potency result in assay [1] and in assay [2] was “inactive” throughout.
For the compound `O=C(O)/C=C/c1ccccc1`, the Potency entry in assay [1] and in assay [2] was “inactive” each time.
Turning to `O=S(=O)(O)CO`, the Potency entry in assay [1] and in assay [2] was “inactive” each time.
Turning to `O=C(O)c1cc(C(=O)O)cc([N+](=O)[O-])c1`, the Potency entry in assay [1] and in assay [2] was “inactive” each time.
Consider `C/C(=C1\CCOC(=O)S1)N(C=O)Cc1cnc(C)nc1N`, for which the Potency result in assay [1] and in assay [2] was “inactive” each time.
Turning to `FC(F)OC(Cl)C(F)(F)F` (centres undefined), the Potency entry in assay [1] and in assay [2] was “inactive” throughout.
On to `NC(=O)c1ncn([C@@H]2O[C@H](CO)[C@@H](O)[C@H]2O)c1N`, for which the Potency entry in assay [1] and in assay [2] was “inactive” throughout.
As to `CC#N`, the Potency result in assay [1] and in assay [2] was “inactive” each time.
As to `O=S(=O)(c1ccc(OCc2ccccc2)cc1)c1ccccc1O`, the Potency entry in assay [1] and in assay [2] was “inactive” each time.
As for `ONc1ccccc1`, the Potency result in assay [1] and in assay [2] was “inactive” each time.
As to `CCCCC(CC)COC(=O)C(C#N)=C(c1ccccc1)c1ccccc1` (centres undefined), the Potency result in assay [1] and in assay [2] was “inactive” throughout.
In the case of `CS(=O)(=O)CCNCc1ccc(-c2ccc3ncnc(Nc4ccc(OCc5cccc(F)c5)c(Cl)c4)c3c2)o1`, the Potency result in assay [1] and in assay [2] was “inactive” each time.
Take `CCCc1nc(C)c2c(=O)[nH]c(-c3cc(S(=O)(=O)N4CCN(CC)CC4)ccc3OCC)nn12`: the Potency entry in assay [1] and in assay [2] was “inactive” throughout.
As to `O=C(O)CCCl`, the Potency result in assay [1] and in assay [2] was “inactive” throughout.
On to `CC1(C)[C@H]2CC[C@]1(C)[C@H](O)C2`, for which the Potency entry in assay [1] and in assay [2] was “inactive” each time.
As for `OC[C@@H](O)C(O)[C@@H](O)CO` (some centres undefined), the Potency entry in assay [1] and in assay [2] was “inactive” each time.
On to `Cc1oc(-c2ccccc2)nc1CCC(=O)c1ccc(CC2SC(=O)NC2=O)cc1` (centres undefined), for which the Potency result in assay [1] and in assay [2] was “inactive” throughout.
As to `O=C1c2ccccc2C(=O)c2cc(O)ccc21`, the Potency result in assay [1] and in assay [2] was “inactive” in each case.
